40 sequences from the supplement of paper PMC6555819 can be followed below.

This assay relates to VDR:RXRa (NR concentration 270 nM, RXRa partner concentration 90 nM). Put plainly: PBM binding z-score (relative to random genomic background probes); higher = stronger binding; sequences stand for … in GC…GCGATTGACAGCGTAGAATGAAGG
How it is done: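 Protein-binding microarray (Agilent 4x180K custom design, double-stranded 60-nt probes: 5' GC cap, 34-nt variable region, 24-nt constant primer region; full probe sequence given). Purified or IVT nuclear receptor:RXRα heterodimers (3:1 NR:RXRα, mostly 270:90 nM) or homodimers were incubated for 1 h in PBS with 2% milk and no ligand, then detected with Alexa488 antibodies. Fluorescence from o1-orientation probes (~5 replicates averaged) was converted to z-scores against 500 random hg19 background probes. Variable regions are seed direct-repeat (DR0–DR5) sites, all their single-nucleotide variants and half-site ablations.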
Sequence GGAACGAGGGCATTCGAGATGATAGCATGGCGAT had a PBM binding z-score of 1.45. ATCGAAAGGTCGAGGTGAGTATAGAGAAAGGGAA displayed a PBM binding z-score of 2.69. The sequence CAAATTAGGTCACAGAGGTCAAAGTCCGTGCGTA gave a PBM binding z-score of 8.12. Then GCAGACAGGTGAAACGCAGGTAACTTAGGGTGGC, with -0.477; and CTCGAAAGGTCCTGCTCAGGTGAGTATACCAAAC, with -0.0691; and ATATGTAGGTGAGCTGGGGTCATTCAGACTAGGC, with 5.66. CTACCAAGGTGAACAAGGTCGTTGTTTACTATTC: the PBM binding z-score came to 6.2. TCGAGTATGTTACCAATGGGGCATTCAGCTTTCT had a PBM binding z-score of -0.0704. In the case of CGAACTTGGTCAGAACAGGACAGTGAAGGATGAT, the PBM binding z-score was -0.145. The value for TAGCCTAGGTCATTGAGGGGCCAGTATAGAAAGC was 3.07. Then CGTCCAAGGTAATAGGAGGTCAGTGAAGACAGAT, with 2.56.

Sequence TCTTGTAGATCAAAGGTTACGAAAGCCGAAGCCT displayed a PBM binding z-score of 1.6. The value for CCTACTGGGCCAAAAAGGTCATTTATGCCGATAA was 4.44; that for ATCTCTAGGTAAAGTGCAGTGAAAGATCGATAGA was 0.146; that for CAAACTAGGTCACGAAAGGTCAGAGTCGAATGAC was 6.2.

In turn, TCGAGTAAGTTAGTCGGGGCATTCAGCCAACATA yielded a PBM binding z-score of -0.133.

GCAGAAAGGTGAAACGCAGGTAACTCAGGGTGGC gave a PBM binding z-score of 0.145. In the case of TCATATAGGTAAAACAGGTGAAAGTCGGCATCTA, the PBM binding z-score amounted to 1.17. The sequence TCTAGTTGGTCACGGAGGTCACACATGACGGGTA registered a PBM binding z-score of 5.83. The value for TATTGTAGATCAAGCAGGTTAAGAAAGCCTGAGT was 0.301; that for ATATGTAGGTTACATCCTGGTCATTCAGGCTATG was 0.956. The value for TCTGCTAGGTCAGTTGGTCAACTAACGAGCTGCC was 0.33. CCTAGCTGGTCAAGGTCACACACGCTATAGGTAC: the PBM binding z-score turned out to be 3.75.

The sequence TCTTGTCGATCAGCAGGTTAAGAAAGCTGGCCAA came in with a PBM binding z-score of 0.358.

In the case of TAACCAAGGTGAAAGGTCGTTGATGCACGCCTTG, the PBM binding z-score came out at 3.38. CGTCCAATGTCATAGGAGGTCAGTGAAGACAGAT gave a PBM binding z-score of 3.45. Then ACTAGTTGGTCAGCTGAGGTCACAAACAATTCGG, with 4.24; and CCGAATGGGGCATAAGGTTACCATAAGCCAGCCC, with 0.232. In turn, TAGCCTAGGTCATTCAGGGGCCAGTGTAGAAAGC came in with a PBM binding z-score of 3.33.

GCATATAGGTAATACAAGGTGCAAGTCCGATTGT: the PBM binding z-score worked out at 0.355. The value for CGAACTTGGTCATTGACAGGACAGTGAATAGTAA was 0.0642. The value for CCTATTAGTTGACCATAAGGCCAACCGAAGCTCG was 0.724; that for TCAGACAGGTGATGGTAACTCAGGTACGCAGTCG was 0.615; that for TCATATAGGTCATACAGGTGAAAGTCGGCATCTA was 5.01. The value for TATCCTAGGTCATTCAGGGGCCAGTATAGAAAGC was 3.57; that for AGAATGAGGTTATACGTAGATCAAGGAAGAAAGT was 1.33. Turning to ATCTCTTGGTAACAAGTTCAGTGAAAGAGAGGAC, the PBM binding z-score was 1.84. The sequence TAGCCGAGGTCATTGGGCCAGTATAGTACGCATC came in with a PBM binding z-score of 5.59. Then CAAAGTAGGTCAAAGGTCAAAGTCGAGCCAACCA, with 6.63. The value for TAGCCTAAGTCATTGGGCCAGTATAGTACGCATC was -0.202.
